In the supplement of paper PMC10849652:
Of roughly 8,800 targets only a part is listed; those with a hit were picked by preference. About 0.5% of all pairs of compound and target were hits.

compound: Cn1cncc1[C@@](N)(c1ccc(Cl)cc1)c1ccc2c(c1)c(-c1cccc(Cl)c1)cc(=O)n2C [tipifarnib]; assay: log2 fold change, soluble protein after heating vs DMSO (PISA); higher = thermal stabilisation; K562 lysate, 10 uM; active = over 0.2 and 3.5 SD of the protein, either way, in both replicates (recomputed)
Summary of the method: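 Values give the log-two fold change in thermal stability against solvent controls, from duplicates. Crude K562 extract at 1 mg/mL protein, made by dounce homogenisation in PBS pH 7.4 with 1 mM MgCl2, was treated with 10 μM compound for 30 min. After 3 min heating across 48°C-58°C, aliquots were pooled, adjusted to 0.5% NP-40 at 4°C and centrifuged at 21,000xg for 90 min. The supernatant was measured by TMTpro 16plex LC-MS/MS with channel sums equalised.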

UniProt P50570, sequence (P50570 whole entry, looked up): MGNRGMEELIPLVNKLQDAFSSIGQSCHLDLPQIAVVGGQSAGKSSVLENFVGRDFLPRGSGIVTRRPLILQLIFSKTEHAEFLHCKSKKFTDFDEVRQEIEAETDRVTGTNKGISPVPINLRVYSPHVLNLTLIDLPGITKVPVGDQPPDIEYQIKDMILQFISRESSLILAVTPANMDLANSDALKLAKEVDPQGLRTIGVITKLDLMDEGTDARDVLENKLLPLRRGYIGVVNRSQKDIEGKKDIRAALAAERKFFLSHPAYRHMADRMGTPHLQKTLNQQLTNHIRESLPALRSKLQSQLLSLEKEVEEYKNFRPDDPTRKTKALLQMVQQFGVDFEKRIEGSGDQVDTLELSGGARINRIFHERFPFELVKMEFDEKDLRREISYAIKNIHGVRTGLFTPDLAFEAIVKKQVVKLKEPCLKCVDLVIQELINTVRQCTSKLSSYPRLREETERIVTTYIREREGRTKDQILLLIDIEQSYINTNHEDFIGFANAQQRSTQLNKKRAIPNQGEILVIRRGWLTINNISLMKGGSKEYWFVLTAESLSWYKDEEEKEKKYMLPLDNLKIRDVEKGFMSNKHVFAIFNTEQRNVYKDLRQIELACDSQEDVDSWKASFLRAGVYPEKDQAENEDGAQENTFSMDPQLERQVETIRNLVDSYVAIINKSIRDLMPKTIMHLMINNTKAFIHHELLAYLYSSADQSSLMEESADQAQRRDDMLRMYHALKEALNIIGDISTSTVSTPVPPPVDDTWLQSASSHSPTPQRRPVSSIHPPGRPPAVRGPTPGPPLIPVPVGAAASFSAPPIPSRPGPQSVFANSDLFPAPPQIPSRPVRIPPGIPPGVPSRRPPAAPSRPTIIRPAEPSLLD
UniProt Q8NI60, sequence (Q8NI60 whole entry, looked up): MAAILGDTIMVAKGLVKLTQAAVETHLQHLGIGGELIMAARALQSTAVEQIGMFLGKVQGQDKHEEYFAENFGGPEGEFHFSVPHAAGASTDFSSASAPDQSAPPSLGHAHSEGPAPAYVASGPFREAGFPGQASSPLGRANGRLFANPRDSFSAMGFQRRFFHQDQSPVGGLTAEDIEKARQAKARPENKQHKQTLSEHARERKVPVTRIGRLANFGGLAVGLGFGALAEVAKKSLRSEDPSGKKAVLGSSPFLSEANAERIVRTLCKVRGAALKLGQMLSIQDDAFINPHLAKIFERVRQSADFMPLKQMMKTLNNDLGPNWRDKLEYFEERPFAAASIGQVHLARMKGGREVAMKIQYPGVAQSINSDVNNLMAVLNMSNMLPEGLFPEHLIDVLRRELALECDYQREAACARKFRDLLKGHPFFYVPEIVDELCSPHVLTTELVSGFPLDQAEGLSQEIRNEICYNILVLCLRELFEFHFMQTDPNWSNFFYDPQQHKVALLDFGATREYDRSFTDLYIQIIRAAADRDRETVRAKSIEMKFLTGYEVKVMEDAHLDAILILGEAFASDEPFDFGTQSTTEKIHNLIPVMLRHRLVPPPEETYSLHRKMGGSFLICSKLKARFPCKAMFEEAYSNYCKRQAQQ
UniProt Q1MSJ5, sequence (Q1MSJ5 whole entry, looked up): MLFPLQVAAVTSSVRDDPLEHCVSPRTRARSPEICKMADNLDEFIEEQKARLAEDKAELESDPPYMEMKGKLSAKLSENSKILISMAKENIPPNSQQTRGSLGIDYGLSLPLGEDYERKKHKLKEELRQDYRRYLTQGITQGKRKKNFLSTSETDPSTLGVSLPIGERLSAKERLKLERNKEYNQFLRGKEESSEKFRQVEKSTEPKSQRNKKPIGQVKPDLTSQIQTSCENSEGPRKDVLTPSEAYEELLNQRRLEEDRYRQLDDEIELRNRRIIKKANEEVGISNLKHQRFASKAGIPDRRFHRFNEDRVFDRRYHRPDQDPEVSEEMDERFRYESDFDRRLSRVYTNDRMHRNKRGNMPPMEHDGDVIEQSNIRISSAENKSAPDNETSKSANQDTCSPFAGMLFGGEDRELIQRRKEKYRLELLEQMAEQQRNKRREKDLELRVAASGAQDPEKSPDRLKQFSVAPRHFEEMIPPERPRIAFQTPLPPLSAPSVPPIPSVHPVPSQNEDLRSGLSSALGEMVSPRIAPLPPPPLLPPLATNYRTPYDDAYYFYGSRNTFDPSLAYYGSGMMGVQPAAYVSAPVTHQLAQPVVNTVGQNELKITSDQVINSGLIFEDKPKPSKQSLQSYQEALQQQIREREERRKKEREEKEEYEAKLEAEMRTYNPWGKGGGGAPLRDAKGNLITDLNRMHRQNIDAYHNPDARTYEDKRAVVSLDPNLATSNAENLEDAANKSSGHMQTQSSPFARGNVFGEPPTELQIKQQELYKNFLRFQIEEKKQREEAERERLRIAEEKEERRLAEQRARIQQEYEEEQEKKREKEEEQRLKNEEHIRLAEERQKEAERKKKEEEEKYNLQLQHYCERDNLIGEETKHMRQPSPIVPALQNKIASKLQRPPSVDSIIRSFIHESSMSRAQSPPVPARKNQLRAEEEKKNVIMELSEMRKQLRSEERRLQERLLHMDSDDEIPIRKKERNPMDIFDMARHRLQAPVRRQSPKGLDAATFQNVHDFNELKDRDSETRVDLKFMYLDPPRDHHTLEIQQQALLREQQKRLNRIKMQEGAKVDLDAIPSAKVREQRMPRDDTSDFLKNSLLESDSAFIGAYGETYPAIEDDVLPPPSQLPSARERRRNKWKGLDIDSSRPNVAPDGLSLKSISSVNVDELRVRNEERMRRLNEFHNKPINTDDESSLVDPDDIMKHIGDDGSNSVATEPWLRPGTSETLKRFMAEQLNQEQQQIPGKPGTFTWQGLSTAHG
UniProt Q9NSV4, sequence (Q9NSV4 whole entry, looked up): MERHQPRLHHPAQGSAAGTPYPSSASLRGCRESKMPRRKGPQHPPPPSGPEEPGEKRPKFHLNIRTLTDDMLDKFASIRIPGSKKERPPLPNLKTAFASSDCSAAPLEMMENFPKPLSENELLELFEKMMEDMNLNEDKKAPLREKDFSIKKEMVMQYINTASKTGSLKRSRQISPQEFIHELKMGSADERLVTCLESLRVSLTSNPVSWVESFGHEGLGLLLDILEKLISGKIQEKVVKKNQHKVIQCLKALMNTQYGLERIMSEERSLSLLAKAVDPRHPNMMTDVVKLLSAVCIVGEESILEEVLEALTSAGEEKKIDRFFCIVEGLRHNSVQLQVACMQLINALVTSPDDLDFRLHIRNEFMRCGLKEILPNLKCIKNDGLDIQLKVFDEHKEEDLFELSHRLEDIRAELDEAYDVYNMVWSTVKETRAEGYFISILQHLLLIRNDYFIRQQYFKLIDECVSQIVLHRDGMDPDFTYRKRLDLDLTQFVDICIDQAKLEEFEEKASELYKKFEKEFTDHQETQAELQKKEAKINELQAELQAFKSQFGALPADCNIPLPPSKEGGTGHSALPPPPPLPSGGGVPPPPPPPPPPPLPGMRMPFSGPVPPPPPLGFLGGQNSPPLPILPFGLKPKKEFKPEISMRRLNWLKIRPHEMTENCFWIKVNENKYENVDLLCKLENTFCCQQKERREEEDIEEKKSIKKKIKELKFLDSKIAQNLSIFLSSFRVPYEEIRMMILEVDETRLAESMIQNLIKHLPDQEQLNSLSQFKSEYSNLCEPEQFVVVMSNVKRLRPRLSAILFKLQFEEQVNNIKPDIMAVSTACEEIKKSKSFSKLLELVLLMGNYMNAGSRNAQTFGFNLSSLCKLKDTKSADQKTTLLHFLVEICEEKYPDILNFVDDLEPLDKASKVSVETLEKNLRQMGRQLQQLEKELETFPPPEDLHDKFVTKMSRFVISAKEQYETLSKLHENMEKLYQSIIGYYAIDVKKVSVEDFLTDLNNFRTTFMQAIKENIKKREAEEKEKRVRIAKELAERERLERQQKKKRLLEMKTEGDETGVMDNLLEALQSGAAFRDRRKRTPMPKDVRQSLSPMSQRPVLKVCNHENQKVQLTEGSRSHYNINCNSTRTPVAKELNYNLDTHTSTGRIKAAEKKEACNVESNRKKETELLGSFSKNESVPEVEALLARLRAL
UniProt Q96JB2, sequence (Q96JB2 whole entry, looked up): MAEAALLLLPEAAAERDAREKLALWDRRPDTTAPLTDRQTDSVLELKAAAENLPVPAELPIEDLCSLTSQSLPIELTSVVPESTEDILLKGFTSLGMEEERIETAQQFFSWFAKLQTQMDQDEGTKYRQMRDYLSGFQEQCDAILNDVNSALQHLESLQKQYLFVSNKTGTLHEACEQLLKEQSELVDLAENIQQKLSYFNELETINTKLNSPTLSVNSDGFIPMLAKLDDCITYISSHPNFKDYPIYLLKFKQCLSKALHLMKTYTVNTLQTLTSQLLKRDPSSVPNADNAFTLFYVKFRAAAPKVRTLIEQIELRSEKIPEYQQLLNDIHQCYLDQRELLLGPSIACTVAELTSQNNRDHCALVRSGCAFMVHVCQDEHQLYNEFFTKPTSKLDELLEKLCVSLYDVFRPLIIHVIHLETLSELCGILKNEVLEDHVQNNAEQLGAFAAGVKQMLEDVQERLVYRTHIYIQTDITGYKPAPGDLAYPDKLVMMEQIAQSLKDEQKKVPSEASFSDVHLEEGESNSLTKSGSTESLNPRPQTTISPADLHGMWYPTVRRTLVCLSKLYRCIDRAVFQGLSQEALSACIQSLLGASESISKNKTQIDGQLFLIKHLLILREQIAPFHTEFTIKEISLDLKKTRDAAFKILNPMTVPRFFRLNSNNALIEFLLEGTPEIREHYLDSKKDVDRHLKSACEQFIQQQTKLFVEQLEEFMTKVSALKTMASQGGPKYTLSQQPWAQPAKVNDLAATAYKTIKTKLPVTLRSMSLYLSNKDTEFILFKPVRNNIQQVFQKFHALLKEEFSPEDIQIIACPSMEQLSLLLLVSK
UniProt Q9H2P9, sequence (Q9H2P9 whole entry, looked up): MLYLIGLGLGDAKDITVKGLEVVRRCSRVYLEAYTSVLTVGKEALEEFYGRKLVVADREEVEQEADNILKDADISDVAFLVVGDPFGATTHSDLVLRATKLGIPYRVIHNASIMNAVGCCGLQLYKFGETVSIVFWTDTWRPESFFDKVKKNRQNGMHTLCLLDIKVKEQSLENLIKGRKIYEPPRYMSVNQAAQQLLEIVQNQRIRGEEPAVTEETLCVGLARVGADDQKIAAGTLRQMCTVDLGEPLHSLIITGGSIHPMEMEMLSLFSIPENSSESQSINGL

Row | Target | log2 fold change
1 | COTL1 (UniProt Q14019) | 0.055 (inactive)
2 | DHCR7 (UniProt Q9UBM7) | 0.015 (inactive)
3 | DIAPH3 (UniProt Q9NSV4) | -0.041 (inactive)
4 | DMAC2L (UniProt Q99766) | -0.017 (inactive)
5 | COQ8A (UniProt Q8NI60) | 0.032 (inactive)
6 | CLIP1 isoform 1 (UniProt P30622) | 0.002 (inactive)
7 | CORO7 isoform 3 (UniProt P57737) | 0.005 (inactive)
8 | CLASP2 isoform 3 (UniProt O75122) | -0.063 (inactive)
9 | COG5 isoform 2 (UniProt Q9UP83) | -0.019 (inactive)
10 | DOCK7 (UniProt Q96N67) | -0.01 (inactive)
11 | CLUH (UniProt O75153) | 0.007 (inactive)
12 | CRABP2 (UniProt P29373) | 0.061 (inactive)
13 | CUEDC2 (UniProt Q9H467) | 0.009 (inactive)
14 | CNOT6L (UniProt Q96LI5) | -0.047 (inactive)
15 | COG4 (UniProt Q9H9E3) | 0.006 (inactive)
16 | CLPTM1L (UniProt Q96KA5) | -0.026 (inactive)
17 | DPH5 isoform 5 (UniProt Q9H2P9) | 0.017 (inactive)

Row | Target | log2 fold change
18 | CXXC1 isoform 2 (UniProt Q9P0U4) | -0.039 (inactive)
19 | COG6 (UniProt Q9Y2V7) | -0.045 (inactive)
20 | DENND4A isoform 2 (UniProt Q7Z401) | -0.017 (inactive)
21 | CMBL (UniProt Q96DG6) | -0.001 (inactive)
22 | DNM2 isoform 4 (UniProt P50570) | -0.12 (inactive)
23 | DMXL1 (UniProt Q9Y485) | -0.015 (inactive)
24 | DNM2 (UniProt P50570) | 0.011 (inactive)
25 | COG3 (UniProt Q96JB2) | 0.022 (inactive)
26 | DPM1 (UniProt O60762) | 0.03 (inactive)
27 | CSPP1 (UniProt Q1MSJ5) | 0.078 (inactive)
28 | CNIH4 (UniProt Q9P003) | -0.515 (active)
29 | CSTF2 (UniProt P33240) | -0.021 (inactive)
30 | CXorf38 (UniProt Q8TB03) | 0.002 (inactive)
31 | DHRS11 (UniProt Q6UWP2) | 0.002 (inactive)
32 | CHEK1 (UniProt O14757) | 0.016 (inactive)
33 | COG2 (UniProt Q14746) | -0.06 (inactive)
34 | CLIC2 (UniProt O15247) | -0.024 (inactive)
